# Bioassay records: PubChem, National Center for Advancing Translational Sciences (NCATS)
# A selection: hits, their analogues and other compounds. The true share with any hit is near 2.9%.
# SNCA expr inh: inhibitors of alpha-synuclein (SNCA) gene expression; HEK-293 SNCA-luciferase knock-in, luminescence, 24 h; Potency, µM (titrated, usually from 57.2 µM), hits mostly inhibitors; 0.17% of 140,000 active; AID 1671194; further: nearly all actives have a fitted effect of over 45% in size
# KDM5B inh: blocks human KDM5B histone demethylase activity | Q9UGL1 | KDM5B demethylase, FDH-coupled NADH fluorescence (FDH is formaldehyde dehydrogenase) | Potency, µM (doses to about 57.7 µM), hits mostly inhibitors | 2.6% of 220,000 active; further: nearly all actives have a fitted effect of over 70% in size
#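 Inhibition is measured as reduced NADH fluorescence generation from FDH coupling to formaldehyde release. Truncated KDM5BΔAP at 200 nM final acts on H3K4me3 peptide (12.5 µM in substrate mix) in pH 7.5 HEPES buffer with Tween-20, 30 min, room temperature.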
# HEK293 viab: counter-screen for SNCA expression inhibitors: cell viability | AID 1671193 | Potency, µM (series often up to 57.1 µM), actives largely listed as cytotoxic | 0.12% of 150,000 active | HEK-293-SNCA-luc viability, GF-AFC fluorescence, 24 h; further: nearly all actives have a fitted effect of over 30% in size
#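 HEK-293-SNCA-luc cells (1500/well) plated 24 h, then exposed 24 h to a dilution series; GF-AFC added 30 min at 37C, fluorescence 405/540 nm; normalised to medium-only and DMSO wells, Hill fit.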
# IP6K1 inhibitor: IP6K1 kinase inhibition. IP6K1 kinase, ADP-Glo luminescence, 2 h; stronger effect = lower value. activity change, % (series mostly up to about 58 µM). 0.81% of 140,000 active. AID 1645851; in the data active means activity change below about -25%
# Target sequence (Q92551 whole entry, looked up): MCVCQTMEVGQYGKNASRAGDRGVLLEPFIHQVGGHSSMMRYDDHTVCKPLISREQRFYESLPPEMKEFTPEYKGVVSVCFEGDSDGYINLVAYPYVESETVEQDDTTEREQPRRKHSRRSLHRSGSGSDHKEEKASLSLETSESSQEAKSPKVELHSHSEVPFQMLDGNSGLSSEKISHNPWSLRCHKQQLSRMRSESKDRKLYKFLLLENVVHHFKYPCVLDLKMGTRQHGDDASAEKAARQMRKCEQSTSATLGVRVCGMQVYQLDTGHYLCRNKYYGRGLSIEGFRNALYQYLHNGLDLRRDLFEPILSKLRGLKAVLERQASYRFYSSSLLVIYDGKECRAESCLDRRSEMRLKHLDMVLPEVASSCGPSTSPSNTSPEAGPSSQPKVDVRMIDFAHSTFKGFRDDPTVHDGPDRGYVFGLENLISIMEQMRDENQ
#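 ADP-Glo luminescence measures ADP made by human IP6K1 during a 2 h RT reaction with ATP/IP6 (mix at 1.3 mM/130 uM); top library doses 57.5 and 19.1 uM final.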
# IP6K1 conf: human IP6K1 inhibition, confirmatory | shares compounds with IP6K1 inhibitor | recombinant IP6K1 kinase, ADP-Glo luminescence, 2 h | Potency, µM (top dose mostly 49 µM), usual class: inhibitors | 13% of 1,200 active | AID 1645852; further: nearly all actives have a fitted effect of over 65% in size
# Hits are given with their value; 0 = inactive; ? = inconclusive; - = no result shown; ! = a repeat was not active; [ ] = remark or other dose. Unless noted, the call rests on the fitted dose curve; in most records, active means well fitted curve in the direction sought with a large enough effect; inconclusive means small, poorly fitted or top-dose-only effect, or another doubt; inactive means no such curve, though single readings can be large; an effect the other way counts as inactive or inconclusive.
SMILES,SNCA expr inh,KDM5B inh,HEK293 viab,IP6K1 inhibitor,IP6K1 conf
CC(=O)N1CCC2(CC1)C(=O)NN=C2c1cccnc1,0,0,0,0,-
CC[n+]1c(-c2ccccc2)c2cc(N)ccc2c2ccc(N)cc21,0,-,0,-52,?
CC[C@H]1CN2CC[C@H]1C[C@@H]2CNC(=O)Nc1ccc(C(C)(C)C)cc1,0,0,0,0,-
COc1cc2c(cc1OCC1CC1)NC(=O)C21CCN(c2nc(C)cnc2C)CC1,0,0,0,-32,0
CCC(C)(C#N)O[C@@H]1O[C@H](CO)[C@@H](O)[C@H](O)[C@H]1O (stereo not given in full),-,-,0,0,-
CC[C@H]1CN2CC[C@H]1C[C@@H]2CNC(=S)Nc1ccc(N(C)C)cc1,0,0,0,-33,0
COc1cc2c(cc1OCC1CC1)NC(=O)C21CCN(c2ccnc(C)n2)CC1,0,0,0,0,-
CCCNC(=O)OC[C@H]1C[C@@H]2CCN1C[C@@H]2c1cc(-c2ccccc2OC)nc(C)n1,0,35.5µM,0,0,-
COc1cc2c(cc1OC1CCCC1)NC(=O)C21CCN(c2ccc(C#N)cn2)CC1,0,31.6µM,0,0,-
C=CC[C@]1(O)CC[C@H]2[C@@H]3CCC4=CC(=O)CCC4=C3C=C[C@@]21C,0,-,0,-45,0
Cc1nc(-c2ccccc2Br)cc([C@H]2CN3CC[C@H]2C[C@@H]3CNC(=O)c2ccc(N(C)C)cc2)n1,0,0,0,0,-
CCOc1ccc2c(n1)CCNC2,0,0,0[12.5 µM],-26,0
COc1ccccc1-c1cc([C@H]2CN3CC[C@H]2C[C@@H]3COC(=O)Nc2ccc(C(C)=O)cc2)n(C)n1,0,0,0,0,-
O=C(NC1CCCCC1)OC[C@H]1C[C@@H]2CCN1C[C@@H]2c1cc(C2CCCC2)nc(-c2ccncc2)n1,0,?,0,0,-
OCC1CN(c2ncccn2)CC12CCNCC2 (stereo not given),0,32µM,0,0,-
CCC1CCCCN1C(=O)c1cn(C)c2ccccc12 (stereo not given),-,0,-,-,-
COCc1cn(C[C@H]2CC3CCN2C[C@@H]3C(=O)NC2CCCCC2)nn1 (stereo not given in full),0,0,?,0,-
CN1c2ncccc2CN(Cc2ccccn2)CC[C@H]1CO,0,32µM,0,0,-
COc1nn(CSP(=S)(OC)OC)c(=O)s1,0,-,?,-46,10µM
CC(=O)C1CCOC1=O (stereo not given),0,-,0,0,-
COc1ccc(OC)c(NC(=O)CN2C(=O)CN=C(c3ccccc3Cl)c3cc(Cl)ccc32)c1,-,0,-,-,-
CCC(=O)N1[C@H]2CC[C@@H]1c1cnc(-c3ccc(F)cc3)nc1C2,0,0,0,0,-
O=S(=O)(CC1CS1)c1ccc(Oc2ccccc2)cc1 (stereo not given),0,-,0,-,-
C[C@H]1CCC[C@@H](O)CCCCCc2cc(O)cc(O)c2C(=O)O1,-,0,-,-,-
COc1ccc(NC(=O)N2[C@H]3CC[C@@H]2c2cncnc2C3)c(OC)c1,0,0,0,0,-
SMILES,SNCA expr inh,KDM5B inh,HEK293 viab,IP6K1 inhibitor,IP6K1 conf
COc1ccccc1-c1cc([C@H]2CN3CC[C@H]2C[C@@H]3COC(=O)Nc2ccccc2)nc(C)n1,0,?,0,0,-
CC(C)(O)/C=C/C(=O)[C@](C)(O)[C@H]1[C@H](O)C[C@@]2(C)[C@@H]3CC=C4[C@@H](C[C@H](O)C(=O)C4(C)C)[C@]3(C)C(=O)C[C@]12C,-,-,?,0,-
CCOC(=O)CC(SP(=S)(OC)OC)C(=O)OCC (stereo not given),0,-,0,-70!,18µM
CN1CCC(N2C[C@@H]3C[C@H](C2)c2ccc(-c4ccc(OC(F)(F)F)cc4)c(=O)n2C3)CC1,0,?,0,0,-
COc1ccccc1-c1cc([C@H]2CN3CC[C@H]2C[C@@H]3CNC(=O)CCC(=O)O)nc(C)n1,0,31.6µM,0,0,-
Cn1cccc1CN1CCCC2(CC(c3ccccn3)=NO2)C1 (stereo not given),0,0,0,0,-
O=C(C1CCCCC1)N1C[C@@H]2C[C@H](C1)c1ccc(-c3cccc(C(F)(F)F)c3)c(=O)n1C2,0,32µM,0,0,-
O=C(C1CCCCC1)N1[C@H]2CC[C@@H]1c1cnc(-c3ccc(F)cc3)nc1C2,0,0,0,0,-
COc1cc2c(cc1OCc1ccccc1)NC(=O)C21CCN(c2ccccn2)CC1,0,25.1µM,0,0,-
COc1cccn(CC(=O)N2CCN(C)C3(CCNCC3)C2)c1=O,0,13µM,0,0,-
CN(C)[C@@H]1CN(C(=O)Cc2ccccc2)C[C@H]1CO,0,0,0,0,-
CCN(CC)C(=O)[C@@H]1C=C2c3cccc4[nH]cc(c34)C[C@H]2N(C)C1,0,-,0,-72,0
CCCCCOc1cc2c(cc1-c1cc(/C=C/C(=O)O)ccc1O)C(C)(C)CCC2(C)C,-,-,?,-27,?
CC(C)Cc1nc2cccnc2n1C1CCNCC1,0,0,0,-33,0
CCOP(=S)(OCC)Oc1ccc2c(C)c(Cl)c(=O)oc2c1,0,-,0,-52,6.5µM
Cc1c(Cl)c(=O)oc2cc(OP(=O)(OCCCl)OCCCl)ccc12,0,-,0,0,-
O=C1Nc2ccccc2C12CCN(Cc1cccc3ccccc13)CC2,0,0,0,-47,?
C=C(C)[C@@]12O[C@@H]1[C@@]1(C)C(=CC2=O)CC[C@@H](OC(C)=O)[C@@H]1C,-,-,?,0,-
O=C1Nc2ccccc2C12CCN(Cc1ccc(C(F)(F)F)cc1)CC2,?,0,0,-32,?
CC(=O)[O][Hg][c]1ccccc1,?,-,?,-61,0.65µM
N#Cc1ccccc1S(=O)(=O)N1C[C@@H]2C[C@H](C1)c1ccc(-c3ccc(Cl)cc3)c(=O)n1C2,0,35.5µM,0,0,-
COc1ncc(-c2cnc3[nH]cc(CC(=O)N4CCN(C)CC4)c3c2)cn1,0,0,0,0,-
O=C(O)CNC(=O)c1c(O)c2ccccc2n(Cc2ccccc2)c1=O,0,-,0,0,-
Cc1ccc([C@H]2CN(C(=O)C(=O)c3cccn3C)[C@@H]3C4CCN(CC4)[C@H]23)cc1,0,0,0,-30,0
CN1CCN(C(=O)Cc2c[nH]c3ncc(-c4ccc(Cl)cc4)cc23)CC1,0,31.6µM,0,0,-
SMILES,SNCA expr inh,KDM5B inh,HEK293 viab,IP6K1 inhibitor,IP6K1 conf
CC12Cc3cn[nH]c3C=C1CCC1C2CCC2(C)C1CCC2(C)O (stereo not given),-,-,0,-47,7.3µM
COc1ccc(C(=O)NC[C@H]2C[C@@H]3CCN2C[C@@H]3c2cc(-c3cccs3)nn2C)cc1,0,0,0,0,-
CCn1cc(CN2CCN(C(=O)Cc3c(C)noc3C)CC2)ccc1=O,0,11.2µM,0,0,-
Cc1nc(-c2ccccc2Br)cc([C@H]2CN3CC[C@H]2C[C@@H]3CNC(=O)CSCC(=O)O)n1,0,25.1µM,0,0,-
Cc1noc(C)c1Cc1ccc(C(=O)N2[C@H]3CC[C@@H]2c2cnc(-c4ccccc4)nc2C3)o1,0,0,0,0,-
O=C1CO[C@H]2CN(Cc3ccco3)C[C@H]2N1Cc1cccnc1,0,0,0,0,-
